This note sets out measurements from PubChem BioAssay AID624138 (Broad Institute, 2012).

Among all 17,000 compounds or so, about 35 (0.2%) were called active.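 How the source made its calls: active means compounds whose four printed spots each show fluorescence over background unusually high for their array block, chance value under 7%; inactive means the rest.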 Only a selection was taken, and actives are over-represented in it overall.

In the assay the target is Signal transducer and activator of transcription 3 (Homo sapiens) (UniProt P40763). The experiment in a line: STAT3 binders, primary screen, biochemical, small molecule microarray, single point, set 2 (AID 624138). The note with it: His-STAT3 binding, anti-His fluorescence.
Signal transducer and activator of transcription 3 (Homo sapiens), sequence (P40763 whole entry, looked up): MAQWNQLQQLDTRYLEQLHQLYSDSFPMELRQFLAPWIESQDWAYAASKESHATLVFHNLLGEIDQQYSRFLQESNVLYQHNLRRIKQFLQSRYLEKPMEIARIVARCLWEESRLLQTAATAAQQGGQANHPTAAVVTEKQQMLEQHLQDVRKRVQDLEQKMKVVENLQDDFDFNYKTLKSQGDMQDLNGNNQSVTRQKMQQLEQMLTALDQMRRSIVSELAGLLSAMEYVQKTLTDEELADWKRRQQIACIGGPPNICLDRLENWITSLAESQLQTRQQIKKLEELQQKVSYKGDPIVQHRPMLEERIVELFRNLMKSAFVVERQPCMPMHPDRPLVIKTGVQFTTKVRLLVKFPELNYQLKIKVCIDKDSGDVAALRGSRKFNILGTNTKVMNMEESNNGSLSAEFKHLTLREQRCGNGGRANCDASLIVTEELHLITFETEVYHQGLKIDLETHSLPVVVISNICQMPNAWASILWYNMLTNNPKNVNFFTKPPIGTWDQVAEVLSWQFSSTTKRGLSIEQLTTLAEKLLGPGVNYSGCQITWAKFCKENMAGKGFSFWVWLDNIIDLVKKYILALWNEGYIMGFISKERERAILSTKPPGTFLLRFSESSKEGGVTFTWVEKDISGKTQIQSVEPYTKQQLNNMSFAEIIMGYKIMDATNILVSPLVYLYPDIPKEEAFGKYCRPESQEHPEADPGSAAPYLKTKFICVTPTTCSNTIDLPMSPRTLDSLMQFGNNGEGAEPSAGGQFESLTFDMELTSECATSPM
Consider `C[C@H]1CN([C@@H](C)CO)C(=O)c2cc(N(C)C)ccc2O[C@@H]1CN(C)Cc1ccccc1`, for which the outcome was inactive.
Turning to `C[C@@H]1CN([C@H](C)CO)C(=O)c2cc(NC(=O)Nc3ccccc3)ccc2O[C@@H]1CN(C)Cc1ccc(Cl)c(Cl)c1`, the molecule was classed as inactive.
For `Cc1nnc(SCc2cc(=O)[nH]c(N3CCN(Cc4ccccc4)CC3)n2)s1` the value was “inactive”; for `Cc1ccc(Cn2c(NCc3nc4ccccc4n3C)nc3ccccc32)cc1`, “inactive”.
For `O=C(NC1CC1)C1=C[C@H](c2coc3ccccc3c2=O)C[C@H](OCCCCO)O1` the value was “inactive”; for `CCc1cc2c(=O)n(-c3ccccc3)c(SCC(=O)O)nc2s1`, “inactive”; for `COc1ccc(NC(=S)NCc2cc(C)n(C)n2)cc1OC`, “inactive”.
Take `C[C@H](CO)N1C[C@H](C)[C@@H](CN(C)Cc2ccncc2)Oc2ccc(NC(=O)Nc3ccccc3)cc2C1=O`: the molecule was called inactive.
For `CNC[C@@H]1Oc2ccc(NC(=O)Nc3ccc4c(c3)OCO4)cc2C(=O)N([C@H](C)CO)C[C@@H]1C` the value was “inactive”.
For `NC(=O)CSc1nnc(-c2ccccc2F)n1-c1ccccc1` the value was “inactive”; for `C[C@@H]1CCCCO[C@H](CN(C)C(=O)Nc2cccc3ccccc23)[C@@H](C)CN([C@H](C)CO)C(=O)c2cc(NS(=O)(=O)c3cccs3)ccc2O1`, “inactive”; for `C[C@H](CO)N1C[C@H](C)[C@H](CN(C)C(=O)Nc2ccccc2)Oc2ccc(NC(=O)CCN3CCOCC3)cc2CC1=O`, “inactive”.
Consider `COc1ccc(CCN2C(=O)[C@@]3(Cc4ccccc42)c2ccccc2C(=O)N(Cc2ccccc2C(F)(F)F)[C@H]3c2ccc(CO)cc2)cc1`, for which the call was inactive.
For `C[C@H](CO)N1C[C@H](C)[C@H](CN(C)C(=O)NC2CCCCC2)Oc2c(NC(=O)c3nc4ccccc4s3)cccc2C1=O` the value was “inactive”.
As to `C[C@@H]1CN([C@H](C)CO)C(=O)c2cccc(NC(=O)Nc3cccc4ccccc34)c2O[C@@H]1CN(C)C(=O)Nc1cccc2ccccc12`, the outcome was inactive.
For `C=C1C(=C/C=C2\CCC[C@]3(C)[C@@H]([C@H](C)CCCC(C)(C)O)CC[C@@H]23)C[C@@H](O)C[C@@H]1O` the value was “inactive”; for `C[C@@H]1CCCCO[C@@H](CN(C)Cc2ccncc2)[C@H](C)CN([C@@H](C)CO)C(=O)c2cc(N(C)C)ccc2O1`, “inactive”; for `Cc1ccc(-n2c(SCC(=O)Nc3ccc(F)c(F)c3)nnc2-c2ccccn2)cc1`, “inactive”.
Consider `OCc1nc2ccccc2n1CCOc1cccc(Cl)c1`, for which the result was inactive.
